{"source": "PubChem BioAssay (NCATS)", "target": "Cellular tumor antigen p53 (Homo sapiens) (UniProt P04637)", "sequence (P04637 whole entry, looked up)": "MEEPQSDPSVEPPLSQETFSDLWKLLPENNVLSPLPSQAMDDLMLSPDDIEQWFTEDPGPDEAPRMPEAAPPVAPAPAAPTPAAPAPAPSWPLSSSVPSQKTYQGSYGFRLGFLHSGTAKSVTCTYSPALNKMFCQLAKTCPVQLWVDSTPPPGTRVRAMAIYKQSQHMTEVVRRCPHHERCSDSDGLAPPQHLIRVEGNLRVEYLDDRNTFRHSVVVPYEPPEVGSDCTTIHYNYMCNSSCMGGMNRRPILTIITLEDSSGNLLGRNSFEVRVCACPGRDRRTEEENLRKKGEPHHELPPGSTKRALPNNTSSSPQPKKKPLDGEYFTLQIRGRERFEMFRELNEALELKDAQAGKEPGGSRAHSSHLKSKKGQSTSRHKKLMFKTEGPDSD", "test": "Primary qHTS for small molecule compounds that upregulate eGFP-tagged delta133p53alpha (in N-terminal) cells. (AID 2060322); further: nearly all actives have a fitted effect of over 75% in size;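 on activation: series mostly up to about 56 µM; 0% = DMSO vehicle and 100% = reference activator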", "details": "NCI-H358 eGFP-delta133p53alpha fluorescence, 24 h; activation: active compounds read high", "outline": "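NCI-H358 cells pre-induced 24 h with 10 ng/ml doxycycline to express N-terminal eGFP-delta133p53alpha, then dosed 24 h at 37C without doxycycline; fixed, Hoechst-stained, GFP intensity by laser scanning cytometry, normalized to DMSO (0%) and 57.5 uM 5-azacytidine (100%).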", "note": "Records with an inconclusive call do not appear. Unmarked numbers belong to inactive results. Activity calls are given as the source filed them. The call rests on the fitted dose curve; in most records, active means well fitted activation curve with a large enough effect; inconclusive means small, poorly fitted or top-dose-only effect; inactive means no such curve, though single readings can be large or run the other way. Potency means the concentration at half of the fitted maximal effect."}
{"smiles": "Cc1cc(CCCOc2c(C)cc(-c3noc(C(F)(F)F)n3)cc2C)on1", "values": [{"measurement": "activation", "result": 19.8, "unit": "%"}]}
{"smiles": "NC(=O)N[C@@H](CCC(=O)O)C(=O)O", "values": [{"measurement": "activation", "result": -5.02, "unit": "%"}]}
{"smiles": "CN(CCCN1c2ccccc2CCc2ccccc21)CC(=O)c1ccc(Cl)cc1", "values": [{"measurement": "activation", "result": -1.69, "unit": "%"}]}
{"smiles": "COC(=O)C1=C(C)NC(C)=C(C(=O)OCCc2ccc(N3CCN(C(c4ccccc4)c4ccccc4)CC3)cc2)C1c1cccc([N+](=O)[O-])c1", "note": "(stereo not drawn)", "values": [{"measurement": "activation", "result": -15.9, "unit": "%"}]}
{"smiles": "CC(C)=CCOc1ccc(/C=C/C(=O)c2ccc(OCC=C(C)C)cc2OCC(=O)O)cc1", "values": [{"measurement": "activation", "result": -1.67, "unit": "%"}]}
{"smiles": "CCN(CC)CCOC(=O)C(c1ccccc1)c1ccccc1", "values": [{"measurement": "activation", "result": -8.47, "unit": "%"}]}
{"smiles": "CCS(=O)(=O)CCn1c([N+](=O)[O-])cnc1C", "values": [{"measurement": "Potency", "result": "17.4 µM (active)"}]}
{"smiles": "CN1Cc2cc(C(=O)N3CCC(C4CCNCC4)CC3)ccc2N[C@@H](CC(=O)O)C1=O", "values": [{"measurement": "activation", "result": 20.1, "unit": "%"}]}
{"smiles": "O=C1Nc2cc(Cl)ccc2Oc2ccccc21", "values": [{"measurement": "activation", "result": -1.69, "unit": "%"}]}
{"smiles": "COc1ccc(-c2cc(=O)c3c(O)cc(O[C@@H]4O[C@H](CO[C@@H]5O[C@@H](C)[C@H](O)[C@@H](O)[C@@H]5O)[C@@H](O)[C@H](O)[C@@H]4O)cc3o2)cc1O", "values": [{"measurement": "activation", "result": -19, "unit": "%"}]}
{"smiles": "C[C@@H](O)[C@H]1C(=O)N2C(C(=O)O)=C([C@H]3CCCO3)S[C@H]12", "values": [{"measurement": "activation", "result": -8.47, "unit": "%"}]}
{"smiles": "CC[C@H]1CN2CCc3cc(OC)c(OC)cc3[C@H]2C[C@@H]1C[C@@H]1NCCc2cc(OC)c(OC)cc21", "values": [{"measurement": "Potency", "result": "1.37 µM (active)"}]}
{"smiles": "O=C(Nc1ccc(C(=O)O)c(O)c1)c1ccccc1", "values": [{"measurement": "activation", "result": -30.1, "unit": "%"}]}
{"smiles": "CC=CC[C@@H](C)C(=O)[C@H]1C(=O)N[C@@H](C(C)C)C(=O)N(C)CC(=O)N(C)[C@@H](CC(C)C)C(=O)N[C@@H](C(C)C)C(=O)N(C)[C@@H](CC(C)C)C(=O)N[C@@H](C)C(=O)N[C@H](C)C(=O)N(C)[C@@H](CC(C)C)C(=O)N(C)[C@@H](CC(C)C)C(=O)N(C)[C@@H](C(C)C)C(=O)N1C", "values": [{"measurement": "activation", "result": 34.2, "unit": "%"}]}
{"smiles": "CCOC(=O)c1ccc(O)cc1", "values": [{"measurement": "activation", "result": -12.6, "unit": "%"}]}
{"smiles": "O=C1c2cccc(O)c2C(=O)c2c(O)cccc21", "values": [{"measurement": "activation", "result": -22.6, "unit": "%"}]}
{"smiles": "CCCCCC(N)=O", "values": [{"measurement": "activation", "result": -17.5, "unit": "%"}]}
{"smiles": "Cc1ccc(Cl)c(OCC(O)CNC(C)(C)C)c1", "note": "(stereo not drawn)", "values": [{"measurement": "activation", "result": -2.51, "unit": "%"}]}
{"smiles": "O=S(=O)(NCCNCC=Cc1ccc(Br)cc1)c1cccc2cnccc12", "values": [{"measurement": "activation", "result": -19.7, "unit": "%"}]}
{"smiles": "CS[C@H]1SC[C@@H]2C(=O)N(C)[C@H](C(C)C)C(=O)OC[C@H](NC(=O)c3cnc4ccccc4n3)C(=O)N[C@H](C)C(=O)N(C)[C@@H]1C(=O)N(C)[C@H](C(C)C)C(=O)OC[C@H](NC(=O)c1cnc3ccccc3n1)C(=O)N[C@H](C)C(=O)N2C", "values": [{"measurement": "Potency", "result": "0.0343 µM (active)"}]}
{"smiles": "COc1ccc2c(c1)c(CC(=O)OC/C=C(\\C)CC/C=C(\\C)CCC=C(C)C)c(C)n2C(=O)c1ccc(Cl)cc1", "values": [{"measurement": "activation", "result": -1.69, "unit": "%"}]}
{"smiles": "CCOC(=O)C1=C(C)NC(C)=C(C(=O)OCC)C1c1ccccc1/C=C/C(=O)OC(C)(C)C", "values": [{"measurement": "activation", "result": 17.5, "unit": "%"}]}
{"smiles": "O=C(CCCN1CCC(O)(c2ccc(Br)cc2)CC1)c1ccc(F)cc1", "values": [{"measurement": "activation", "result": 3.35, "unit": "%"}]}
{"smiles": "C[C@H](Cn1cnc2c(N)ncnc21)OCP(=O)(O)O", "values": [{"measurement": "activation", "result": 61.4, "unit": "%"}]}
{"smiles": "Nc1ccccc1N", "values": [{"measurement": "Potency", "result": "17.8 µM (active)"}]}
{"smiles": "C[C@H]1O[C@H](O[C@H]2[C@H](O)[C@@H](O)[C@@H](O[C@H]3[C@H](O)[C@@H](O)C(O)O[C@H]3CO)O[C@H]2CO)[C@H](O)[C@@H](O)[C@H]1N[C@H]1C=C(CO)[C@@H](O)[C@H](O)[C@@H]1O", "note": "(stereo partly drawn)", "values": [{"measurement": "activation", "result": 140, "unit": "%"}]}
{"smiles": "COc1cc(/C=C/C(N)=O)cc(OC)c1OC", "values": [{"measurement": "activation", "result": -18.6, "unit": "%"}]}
{"smiles": "C[C@H](O)C(=O)Nc1c(I)c(C(=O)NC(CO)CO)c(I)c(C(=O)NC(CO)CO)c1I", "values": [{"measurement": "activation", "result": 10.9, "unit": "%"}]}
{"smiles": "CN(C)C(=S)SC(=S)N(C)C", "values": [{"measurement": "Potency", "result": "21.9 µM (active)"}]}
{"smiles": "c1ccc(CC2=NCCN2)cc1", "values": [{"measurement": "activation", "result": -3.95, "unit": "%"}]}
{"smiles": "C[C@]12CCC3=C4CCC(=O)C=C4CC[C@@H]3[C@H]1CC[C@@]2(O)CC#N", "values": [{"measurement": "activation", "result": 7.95, "unit": "%"}]}
{"smiles": "Cc1ccccc1N1CCN(CCc2nnc3n2CCCC3)CC1", "values": [{"measurement": "activation", "result": -10.7, "unit": "%"}]}
{"smiles": "CCC(=O)c1ccc(O)cc1", "values": [{"measurement": "activation", "result": -10, "unit": "%"}]}
